In PubChem BioAssay (NCI):
About 83,000 compounds went through this panel and 20% of them were active in at least one assay; those are over-represented in the sample as a whole.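 Results are percent growth after 48 hours of single-concentration exposure. 100 means growth as in untreated cells, lower positive values show inhibition; negative values down to -100 show cell death.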 Active and inactive are the calls of the source. Rule for the calls: active = growth percent below 10; inactive = the rest.

What was measured:
Test in all cases: NCI-60 one-dose screen, 48 h (100 = growth as untreated, 0 = no growth, -100 = all killed)
Conditions in all cases: 10 µM unless noted
SK-MEL-2 melanoma = tested on: SK-MEL-2 melanoma
EKVX NSCLC = tested on: EKVX NSCLC
SN12C renal = tested on: SN12C renal
UO-31 renal = tested on: UO-31 renal
TK-10 renal = tested on: TK-10 renal
ACHN renal = tested on: ACHN renal
CAKI-1 renal = tested on: CAKI-1 renal
A498 renal = tested on: A498 renal
MOLT-4 leukemia = tested on: MOLT-4 leukemia
SR leukemia = tested on: SR leukemia
RPMI-8226 leukemia = tested on: RPMI-8226 leukemia
OVCAR-8 ovarian = tested on: OVCAR-8 ovarian
OVCAR-5 ovarian = tested on: OVCAR-5 ovarian
OVCAR-4 ovarian = tested on: OVCAR-4 ovarian
SK-OV-3 ovarian = tested on: SK-OV-3 ovarian
IGROV1 ovarian = tested on: IGROV1 ovarian
OVCAR-3 ovarian = tested on: OVCAR-3 ovarian
HS 578T breast = tested on: HS 578T breast
NCI/ADR-RES ovarian = tested on: NCI/ADR-RES ovarian

Measured: growth

Cc1ccc2nc(NC(=O)CSc3nc(-c4ccccc4)c(C#N)c(=O)n3Cc3ccccc3)sc2c1
inactive: SK-MEL-2 melanoma 85.7% | EKVX NSCLC 90.2% | SN12C renal 92% | UO-31 renal 67.4% | TK-10 renal 119% | ACHN renal 92.6% | CAKI-1 renal 69% | A498 renal 85.7% | MOLT-4 leukemia 93.8% | SR leukemia 44.5% | RPMI-8226 leukemia 67.8% | OVCAR-8 ovarian 93% | OVCAR-5 ovarian 108% | OVCAR-4 ovarian 92.8% | SK-OV-3 ovarian 82.1% | IGROV1 ovarian 78% | OVCAR-3 ovarian 58.5% | HS 578T breast 78.2% | NCI/ADR-RES ovarian 92.2%

NS(=O)(=O)c1cnccc1Sc1ccncc1S(N)(=O)=O
active: IGROV1 ovarian 6.71%
inactive: SK-MEL-2 melanoma 119% | EKVX NSCLC 96.9% | SN12C renal 100% | UO-31 renal 80% | TK-10 renal 99.6% | ACHN renal 106% | CAKI-1 renal 98.2% | A498 renal 104% | MOLT-4 leukemia 86.3% | SR leukemia 92.2% | RPMI-8226 leukemia 86.2% | OVCAR-8 ovarian 96% | OVCAR-5 ovarian 101% | OVCAR-4 ovarian 118% | SK-OV-3 ovarian 95.6% | OVCAR-3 ovarian 103% | HS 578T breast 94.5% | NCI/ADR-RES ovarian 98.9%

COC1=C(OC)C(=O)C(OC)=C(OC)C1=O
inactive: SK-MEL-2 melanoma 118% | EKVX NSCLC 102% | SN12C renal 94.9% | UO-31 renal 81.2% | TK-10 renal 124% | ACHN renal 118% | CAKI-1 renal 98.9% | A498 renal 77.2% | SR leukemia 94.4% | RPMI-8226 leukemia 102% | OVCAR-8 ovarian 93.4% | OVCAR-5 ovarian 108% | OVCAR-4 ovarian 42.1% | SK-OV-3 ovarian 110% | IGROV1 ovarian 101% | OVCAR-3 ovarian 99.3% | HS 578T breast 97% | NCI/ADR-RES ovarian 98%
active: MOLT-4 leukemia -24.5%

COc1ccccc1CNCCCN1C(=O)c2ccc3c4c(ccc(c24)C1=O)C(=O)N(CCCNCCCCN)C3=O
inactive: UO-31 renal 11.2% | CAKI-1 renal 33.7% | SK-OV-3 ovarian 14.2% | NCI/ADR-RES ovarian 42.5%
active: SK-MEL-2 melanoma -67.9% | EKVX NSCLC 8.85% | SN12C renal -39.3% | TK-10 renal -1.84% | ACHN renal 7.77% | A498 renal -52% | MOLT-4 leukemia 0.762% | SR leukemia 5.25% | RPMI-8226 leukemia -8.59% | OVCAR-8 ovarian -7.98% | OVCAR-5 ovarian -12.4% | OVCAR-4 ovarian -84.9% | IGROV1 ovarian 8.53% | OVCAR-3 ovarian -1.35% | HS 578T breast -7.25%

COc1ccc(-c2csc(C3=C(O)CN(C(C)C)C3=N)n2)cc1OC
active: UO-31 renal 3.91%
inactive: SK-MEL-2 melanoma 133% | EKVX NSCLC 94.3% | SN12C renal 97.4% | TK-10 renal 94.4% | ACHN renal 103% | CAKI-1 renal 82.1% | A498 renal 89.6% | MOLT-4 leukemia 87.2% | SR leukemia 57% | RPMI-8226 leukemia 56.3% | OVCAR-8 ovarian 91% | OVCAR-5 ovarian 96.6% | OVCAR-4 ovarian 117% | SK-OV-3 ovarian 124% | OVCAR-3 ovarian 117% | HS 578T breast 110% | NCI/ADR-RES ovarian 98.5%

COc1cc(/C=C/C(=O)c2c(C)nc3ccccc3c2C)ccc1OCCCN1CCN(C(=O)c2ccco2)CC1
inactive: SK-MEL-2 melanoma 59.3% | EKVX NSCLC 81.7% | SN12C renal 92.5% | UO-31 renal 66.7% | TK-10 renal 110% | ACHN renal 80.6% | CAKI-1 renal 74.8% | A498 renal 59.4% | MOLT-4 leukemia 60.6% | SR leukemia 64.8% | RPMI-8226 leukemia 31.4% | OVCAR-8 ovarian 73.5% | OVCAR-5 ovarian 95.5% | OVCAR-4 ovarian 25.2% | SK-OV-3 ovarian 107% | IGROV1 ovarian 76.6% | OVCAR-3 ovarian 97.9% | HS 578T breast 82.1% | NCI/ADR-RES ovarian 55.6%

O=C1CCc2c(sc3[nH]c(=S)n(-c4ccc(OC(F)(F)F)cc4)c(=O)c23)C1
active: RPMI-8226 leukemia -21.7%
inactive: SK-MEL-2 melanoma 58.5% | EKVX NSCLC 56.7% | SN12C renal 31.4% | UO-31 renal 44.4% | TK-10 renal 104% | ACHN renal 80.3% | CAKI-1 renal 83.6% | A498 renal 107% | MOLT-4 leukemia 47.3% | SR leukemia 35.8% | OVCAR-8 ovarian 53.6% | OVCAR-5 ovarian 55.7% | OVCAR-4 ovarian 17.1% | SK-OV-3 ovarian 104% | IGROV1 ovarian 55.6% | OVCAR-3 ovarian 13.2% | HS 578T breast 37.1% | NCI/ADR-RES ovarian 12.5%

CCCCCCCC/C=C\CCCCCCCCOc1ccccc1CC(=O)NCC[N+](C)(C)C
active: TK-10 renal 9.37%
inactive: SK-MEL-2 melanoma 96.4% | EKVX NSCLC 83.4% | SN12C renal 67.5% | UO-31 renal 79.6% | ACHN renal 68.2% | CAKI-1 renal 50.7% | A498 renal 100% | MOLT-4 leukemia 77.3% | SR leukemia 23.6% | RPMI-8226 leukemia 56.1% | OVCAR-8 ovarian 64.4% | OVCAR-5 ovarian 25% | OVCAR-4 ovarian 78.7% | SK-OV-3 ovarian 81.9% | IGROV1 ovarian 28.9% | OVCAR-3 ovarian 83.2% | HS 578T breast 91.8% | NCI/ADR-RES ovarian 104%

CC1(C)CC[C@]2(C(=O)N3CCOCC3)CC[C@]3(C)C(=CC[C@@H]4[C@@]5(C)CC[C@H](OC(=O)c6cccnc6)C(C)(C)[C@@H]5CC[C@]43C)[C@@H]2C1
inactive: SK-MEL-2 melanoma 84.4% | EKVX NSCLC 88.2% | SN12C renal 74.4% | UO-31 renal 62.9% | TK-10 renal 83% | ACHN renal 45.3% | CAKI-1 renal 40.1% | A498 renal 70.3% | MOLT-4 leukemia 49% | SR leukemia 53.7% | RPMI-8226 leukemia 35.5% | OVCAR-8 ovarian 76.6% | OVCAR-5 ovarian 75.5% | OVCAR-4 ovarian 60.7% | SK-OV-3 ovarian 88.2% | IGROV1 ovarian 69.7% | OVCAR-3 ovarian 53.2% | HS 578T breast 86.7% | NCI/ADR-RES ovarian 89.9%

Cc1ccc(CCC(=O)Nc2ncc(Cc3cc(Cl)ccc3Cl)s2)o1
active: A498 renal 6.53% | OVCAR-3 ovarian -0.778% | HS 578T breast 9.73% | NCI/ADR-RES ovarian -4.35%
inactive: SK-MEL-2 melanoma 65% | EKVX NSCLC 41% | SN12C renal 23.4% | UO-31 renal 32% | TK-10 renal 57% | ACHN renal 28.8% | CAKI-1 renal 26.2% | MOLT-4 leukemia 14% | SR leukemia 16.2% | RPMI-8226 leukemia 19.9% | OVCAR-8 ovarian 11.8% | OVCAR-5 ovarian 23.2% | OVCAR-4 ovarian 43.3% | SK-OV-3 ovarian 33.1% | IGROV1 ovarian 17%

COc1ccc(C(=O)COc2ccc(/C=C3\Oc4ccccc4C3=O)cc2)cc1
active: UO-31 renal -44.4%
inactive: SK-MEL-2 melanoma 103% | EKVX NSCLC 99% | SN12C renal 97.2% | TK-10 renal 136% | ACHN renal 101% | CAKI-1 renal 91% | A498 renal 106% | MOLT-4 leukemia 81.7% | SR leukemia 108% | RPMI-8226 leukemia 89% | OVCAR-8 ovarian 98.9% | OVCAR-5 ovarian 96.8% | OVCAR-4 ovarian 99.2% | SK-OV-3 ovarian 103% | OVCAR-3 ovarian 102% | HS 578T breast 100% | NCI/ADR-RES ovarian 91.8%

O=[N+]([O-])c1ccc(-c2cc(-c3ccc(Nc4nc(Nc5ccc(Cl)cc5)nc(Nc5ccc(Cl)cc5)n4)cc3)no2)cc1
inactive: SK-MEL-2 melanoma 72.4% | EKVX NSCLC 92.9% | SN12C renal 97.6% | UO-31 renal 78.8% | TK-10 renal 105% | ACHN renal 94.5% | CAKI-1 renal 115% | A498 renal 88.2% | SR leukemia 14.5% | RPMI-8226 leukemia 34.7% | OVCAR-8 ovarian 99% | OVCAR-5 ovarian 70.7% | OVCAR-4 ovarian 31.4% | SK-OV-3 ovarian 107% | IGROV1 ovarian 92% | OVCAR-3 ovarian 241% | HS 578T breast 99.9% | NCI/ADR-RES ovarian 75.3%
active: MOLT-4 leukemia -19.7%

N=c1sc(Cc2ccc(Cl)cc2)cn1CC(=O)c1ccc(F)cc1
inactive: SK-MEL-2 melanoma 97.1% | EKVX NSCLC 70.5% | SN12C renal 87.5% | UO-31 renal 57.6% | TK-10 renal 66.9% | ACHN renal 47.2% | CAKI-1 renal 44.6% | A498 renal 91.1% | MOLT-4 leukemia 71.3% | SR leukemia 87.4% | RPMI-8226 leukemia 74.1% | OVCAR-8 ovarian 80% | OVCAR-5 ovarian 71% | OVCAR-4 ovarian 69% | SK-OV-3 ovarian 107% | IGROV1 ovarian 78.2% | OVCAR-3 ovarian 92.6% | HS 578T breast 96.9% | NCI/ADR-RES ovarian 73.9%

COc1cc2c(cc1-c1c(C)noc1C)ncc1nc(C3CCCCC3)n(C3CCC(OC(F)F)CC3)c12 (configuration not stated)
active: SK-MEL-2 melanoma 6.6% | UO-31 renal 8.28% | RPMI-8226 leukemia 4.9% | SK-OV-3 ovarian -2.64%
inactive: EKVX NSCLC 41.1% | SN12C renal 52.7% | TK-10 renal 24.1% | ACHN renal 37.4% | CAKI-1 renal 42.7% | A498 renal 28.3% | MOLT-4 leukemia 18.4% | SR leukemia 16.7% | OVCAR-8 ovarian 40.5% | OVCAR-5 ovarian 63.5% | OVCAR-4 ovarian 40.3% | IGROV1 ovarian 50.9% | OVCAR-3 ovarian 27.8% | HS 578T breast 52.2% | NCI/ADR-RES ovarian 30%

Fc1c[c-]c(-c2ccccn2)c(F)c1.[CH3-].[Pt+2].c1ccc(P(C[PH+](c2ccccc2)c2ccccc2)c2ccccc2)cc1
inactive: NCI/ADR-RES ovarian 49.8%
active: SK-MEL-2 melanoma -39% | EKVX NSCLC -12% | SN12C renal -32.2% | UO-31 renal -98.2% | TK-10 renal -30.5% | ACHN renal -100% | CAKI-1 renal -73.8% | A498 renal -79.3% | MOLT-4 leukemia 0% | SR leukemia 1.65% | RPMI-8226 leukemia -13.2% | OVCAR-8 ovarian 7.36% | OVCAR-5 ovarian -34.5% | OVCAR-4 ovarian -19.3% | SK-OV-3 ovarian 9.11% | IGROV1 ovarian -22.2% | OVCAR-3 ovarian -74.9% | HS 578T breast -5.48%

CCOc1ccccc1-c1cc(-c2cccs2)c(C#N)c(=O)[nH]1
inactive: SK-MEL-2 melanoma 98.4% | EKVX NSCLC 97.5% | SN12C renal 83.3% | UO-31 renal 68.8% | TK-10 renal 110% | ACHN renal 95.6% | CAKI-1 renal 76.1% | A498 renal 70.2% | MOLT-4 leukemia 92.9% | SR leukemia 77.4% | RPMI-8226 leukemia 91.2% | OVCAR-8 ovarian 95% | OVCAR-5 ovarian 94.6% | OVCAR-4 ovarian 39.2% | SK-OV-3 ovarian 98.7% | IGROV1 ovarian 66.7% | OVCAR-3 ovarian 99.7% | HS 578T breast 76.6% | NCI/ADR-RES ovarian 76.7%
